Experimental data as given in PubChem BioAssay (Tox21).
Several values for one entry are separate records, joined by “and”; a condition that tells them apart may be missing. Equal entries are not always repeated. Records with an inconclusive call do not appear. Entries that show only a call come without a potency. Values without a mark were called inactive. Activity calls are given as the source filed them. The call rests on the fitted dose curve; in most records, active means well fitted activation curve with a large enough effect in the signal ratio in the repeat runs (not every such curve was filed as active); inconclusive means weak or mixed curves; inactive means flat fitted curve, though single readings scatter; the % refers to the signal ratio.

Experiment: qHTS assay to identify small molecule agonists of H2AX (AID 1224845)
Settings: CHO-K1 phospho-H2AX Ser139 HTRF, 3 h; series mostly up to 154 µM; activation (H2AX phosphorylation): at the top concentration
Description: National Center for Advancing Translational Sciences [NCATS]
NIH Chemical Genomics Center [NCGC]
U.S. Environmental Protection Agency [EPA]
National Institutes of Environmental Health Sciences [NIEHS]
National Toxicology Program [NTP]
U.S. Food and Drug Administration [FDA]
HTRF phospho-H2AX (Ser139) assay (Cisbio Bioassays, US) enables the quantitative detection of the histone variant H2AX when phosphorylated on serine 139. When double-stranded DNA breaks, either by ionizing radiation or endogenous physiological processes, H2AX becomes phosphorylated at Ser139. This phospho-Ser139 serves as a sensitive biomarker for the detection of such breaks, localizing the site of DNA repair. So, HTRF phospho-H2AX Ser139 is a pertinent assay to study genome stability, the cell cycle, DNA repair, and it serves as a biomarker for cancer, and to understand aging. Wild type CHO-K1 cells were used to identify the inducers of Phospho-H2AX Ser 139 from the Tox21 10K compound collections.
Tox21 Assay Protocol Summary:
The CHO-K1 cells suspended in culture medium containing 10% FBS were dispensed at 1000 cells/ 3 ul/well in 1536-well white wall/solid bottom plates (Greiner Bio-One North America, NC) using a Multidrop Combi (Thermo Fisher Scientific Inc., Waltham, MA). After the assay plates were incubated at 37C overnight, 23 nl of compounds at 15 concentrations (from 5-48 columns) or positive control (from 1 to 4 columns) were transferred to the assay plates using a Pintool station (Wako, San Diego, CA) into each well resulting in a final DMSO concentration of 0.76%. After 3hr incubation at 37C, 1 uL/well Supplemented Lysis buffer (diluted 100 fold blocking reagent in lysis buffer) (HTRF Phospho-H2A.X (S139) Assay kit from Cisbio US Inc., Bedford, MA) was added using a Flying Reagent Dispenser (FRD) (Aurora Discovery, CA). After 10sec spin at 1000 rpm in a plate centrifuge, the assay plates were incubated at room temperature for 30 min. Then followed by the addition of 1 uL/well detection buffer (containing a mixture of two antibodies, one labeled with cryptate, Anti pH2AX (S139)-K and another labeled with d2, Anti H2AX-d2) using FRD. After incubation at room temperature for 24 hr, the time resolved fluorescence at excitation 320 nm and emissions at 665 nm and 620 nm was measured using an Envision plate reader (PerkinElmer, Waltham, MA).

Structure (SMILES)	Potency	activation (H2AX phosphorylation)
OCc1cccnc1	inactive	
Cc1cc(C)c(C)cc1C	inactive	
c1ccc(OCCOc2ccccc2)cc1	inactive	
C[Si](O[Si](C)(C)C)O[Si](C)(C)C	inactive	
CSCCC=O	inactive	
ON=C1CCCCC1	inactive	
CCN(CC)CCCC(C)Nc1ccnc2cc(Cl)ccc12 (stereo not given)		3.5% [at 14 µM] and -4.76% [at 31.6 µM]
O=C(O)c1cc(=O)c2c(OCC(O)COc3cccc4oc(C(=O)O)cc(=O)c34)cccc2o1	inactive	
CC1=CCC2CC1C2(C)C (stereo not given)	inactive	
CCCCCC/C(C=O)=C\c1ccccc1	inactive	
Cc1cccc(O)c1	inactive	
C[C@H]1C[C@@H]2[C@H]([C@@H](O)C[C@@]3(C)[C@H]2CC[C@]3(O)C(=O)CO)[C@@]2(C)C=CC(=O)C=C12	inactive	
Cc1ccc(N(C)C)cc1	inactive	
O=C(O)CCCC[C@@H]1SC[C@@H]2NC(=O)N[C@@H]21	inactive	
O=C(O)c1ccc(C(=O)O)cc1	inactive	
CC1CCC(C(C)C)C(O)C1 (stereo not given)	inactive	
CN(C)CCOCCN(C)C		0.7%
O=C(O)CCCCCCCCCCC(=O)O	inactive	
CC(=O)c1ccccc1	inactive	
CN(C)CCC(c1ccc(Cl)cc1)c1ccccn1 (stereo not given)		-1.91%

Structure (SMILES)	Potency	activation (H2AX phosphorylation)
CN(C)CCCN	inactive	
C=CCOC(=O)c1ccccc1C(=O)OCC=C		-2.69%
C=C(C)C(=O)Nc1ccc(Cl)c(Cl)c1	inactive	
CC1=C(C)S(=O)(=O)CCS1(=O)=O	inactive	
CCCCCCCCCCCCS	inactive	
O=c1[nH]nnc2ccccc12	inactive	
C=C(C)C(=O)OCCOCCOCCOC(=O)C(=C)C	inactive	
CCC(O)OCCCOC (stereo not given)	inactive	
CC(C)(C)[C@@H](O)[C@@H](Cc1ccc(Cl)cc1)n1cncn1	inactive	
CCCCCCOCCO	inactive	
CC(=O)Nc1ccccc1	inactive	
CCCCN(CCCC)CCCC	inactive	
CCN(CC)c1ccc(C(=O)c2ccccc2C(=O)O)c(O)c1	inactive	
N[C@@H](Cc1cc(I)c(Oc2cc(I)c(O)c(I)c2)c(I)c1)C(=O)O	inactive	
c1c[nH]cn1	inactive	
COc1cc(Cc2cnc(N)nc2N)cc(OC)c1OC	inactive	
CCCCCCCCCCCCc1ccccc1	inactive	
CCCCCCCCC/C=C/CC1CC(=O)OC1=O (stereo not given)	inactive	
Cc1ccc(S(N)(=O)=O)cc1	inactive	
CC(=O)CC(=O)Nc1ccccc1C	inactive	
